# Laboratory results taken from PubChem BioAssay AID2553 (Johns Hopkins Ion Channel Center, 2010).
# In all, about 310,000 compounds went through this assay and about 3,300 (1.1%) were called active.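 Rule for the calls: active = B-score under library mean minus 3 SD, initial fluorescence not abnormally high, positive integrated signal ratio; inactive = the rest.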 What follows is part of a selection rich in actives, with near analogues and random picks from the rest.
# Target: Short transient receptor potential channel 6 (Mus musculus) (UniProt Q61143)
# Assay: mouse TRPC6 channel inhibitors, primary screen, cell-based, HEK293, membrane potential dye (AID 2553);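 for B-score: B-score derived from integrated fluorescence ratio over the kinetic read; more negative B-score means stronger inhibition of depolarization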
# Details: ACh-evoked depolarization, at 10 µM; active compounds read low
# Short transient receptor potential channel 6 (Mus musculus), sequence (Q61143 whole entry, looked up): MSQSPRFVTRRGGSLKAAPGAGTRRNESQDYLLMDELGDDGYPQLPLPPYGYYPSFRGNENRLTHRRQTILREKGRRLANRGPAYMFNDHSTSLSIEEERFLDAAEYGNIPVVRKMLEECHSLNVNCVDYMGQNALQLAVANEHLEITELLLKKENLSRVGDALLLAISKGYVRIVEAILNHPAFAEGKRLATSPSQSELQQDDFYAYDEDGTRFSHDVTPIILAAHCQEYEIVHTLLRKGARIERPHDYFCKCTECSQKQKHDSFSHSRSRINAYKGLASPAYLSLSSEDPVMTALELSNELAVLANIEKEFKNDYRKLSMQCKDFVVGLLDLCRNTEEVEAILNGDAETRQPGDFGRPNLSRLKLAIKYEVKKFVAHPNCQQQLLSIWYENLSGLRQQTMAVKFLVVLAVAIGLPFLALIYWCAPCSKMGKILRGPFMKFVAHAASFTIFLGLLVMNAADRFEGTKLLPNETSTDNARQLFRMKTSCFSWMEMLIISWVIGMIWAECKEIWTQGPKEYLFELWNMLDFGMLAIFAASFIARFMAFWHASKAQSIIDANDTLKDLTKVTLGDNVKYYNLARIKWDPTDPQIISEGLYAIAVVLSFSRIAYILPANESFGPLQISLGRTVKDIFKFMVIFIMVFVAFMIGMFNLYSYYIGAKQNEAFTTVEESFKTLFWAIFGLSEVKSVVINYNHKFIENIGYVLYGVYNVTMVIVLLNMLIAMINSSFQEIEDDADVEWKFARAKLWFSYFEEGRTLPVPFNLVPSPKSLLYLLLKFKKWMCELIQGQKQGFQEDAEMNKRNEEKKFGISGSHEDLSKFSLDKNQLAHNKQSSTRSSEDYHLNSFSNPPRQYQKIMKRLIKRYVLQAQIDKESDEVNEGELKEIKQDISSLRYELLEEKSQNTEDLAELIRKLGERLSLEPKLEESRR
row,Structure (SMILES),B-score
1,Cc1cc(C)c2oc(C(=O)Nc3ccc(S(=O)(=O)Nc4nccc(C)n4)cc3)cc(=O)c2c1,inactive
2,CC(NC(=O)CCC(=O)N1CCN(S(=O)(=O)c2ccc(Cl)cc2)CC1)c1ccccc1 (stereo unspecified),inactive
3,O=C(CN1CCN(Cc2ccccc2)CC1)NC(c1ccccc1)c1ccccc1,inactive
4,CC(C)(C)NCc1cc(Br)ccc1OC1CCCC1,-6.86 (active)
5,O=C(CN1CCOCC1)Nc1ccc(NC(=O)CN2CCOCC2)c(Cl)c1,inactive
6,CCc1nnc(NC(=O)CSc2nnnn2-c2cccc(C(C)=O)c2)s1,inactive
7,CC(C)[C@@H]1COC(c2cccc(C3=N[C@H](C(C)C)CO3)c2)=N1,inactive
8,CC(Nc1nc(N2CCOCC2)nc2ccccc12)c1ccccc1 (stereo unspecified),inactive
9,CC1CCC(NS(=O)(=O)c2ccc3c(c2)CC(=O)N3)CC1 (stereo unspecified),inactive
10,COc1ccccc1Oc1ccc(N2CC(C(=O)OCC(=O)c3ccc(F)cc3)CC2=O)cc1 (stereo unspecified),inactive
11,COc1ccc(Cl)cc1NC(=O)CCS(=O)(=O)c1cc2c(cc1C)NC(=O)CO2,-5.71 (active)
12,COc1ccc(-c2cc(C3CCN(c4ncccc4[N+](=O)[O-])CC3)[nH]n2)cc1,inactive
13,COc1ccc(C(=O)C2CCCN(Cc3ccc4nonc4c3)C2)c(C)c1 (stereo unspecified),inactive
14,CCC(=O)NC(Nc1nc2ccc(C)cc2s1)(C(=O)OC)C(F)(F)F (stereo unspecified),inactive
15,O=C(CNCCC1=CCCCC1)Nc1ccccc1N1CCCCCC1,inactive
16,CCN(C(=O)COC(=O)c1ccc(COc2ccc3c(C)cc(=O)oc3c2)cc1)C1CCS(=O)(=O)C1 (stereo unspecified),inactive
17,CN1CCN(c2ccc(NC(=O)c3ccccc3)cc2)CC1,inactive
18,N=c1c2c3c(sc2ncn1CCCN1CCOCC1)CCCCC3,-5.61 (active)
19,CCCc1cc(=O)oc2c(C)c(OC(C)C(=O)NCC(O)c3ccccc3)ccc12 (stereo unspecified),inactive
20,Cc1ccc(S(=O)(=O)N(c2cccc(C)c2)C2CCS(=O)(=O)C2)cc1 (stereo unspecified),inactive
21,CCc1ccc(N(C(=O)c2csnn2)C(C(=O)NC2CCCCC2)c2cccnc2)cc1 (stereo unspecified),inactive
22,Cc1ccccc1Nc1scc(-c2ccc(Br)cc2)[n+]1-c1ccccc1C,inactive
23,Cc1nnc(C)n1/N=C/c1ccc(C(C)C)cc1,inactive

row,Structure (SMILES),B-score
1,O=C(CN1C(=O)S/C(=C\c2ccccc2F)C1=O)NCCCn1ccnc1,inactive
2,CCOc1ccc(/C(O)=C2/C(=O)C(=O)N(Cc3cccnc3)C2c2ccc(N(C)C)cc2)c(C)c1 (stereo unspecified),-6.27 (active)
3,O=C(NCc1ccc(Cl)cc1)NCc1ccc(Cl)cc1,inactive
4,CN(N)c1nc(N2CCCC2)nc(N2CCCC2)n1,inactive
5,COc1ccc(C(=O)N/N=c2\oc3ccccc3cc2C(N)=O)cc1,inactive
6,CCCn1nc(NC(=O)C(C)C)c2cc3cc(OC)ccc3nc21,inactive
7,O=C(Nc1cccc(Cl)c1)Nc1ccccc1NS(=O)(=O)c1cccs1,-5.11 (active)
8,CC(=O)OC(COc1ccc(F)cc1)Cn1cnc2ccccc21 (stereo unspecified),inactive
9,CC1(C)COC(c2cccn2Cc2ccccc2Cl)=N1,inactive
10,S=C(NCc1ccc(Cl)cc1)NC12CC3CC(CC(C3)C1)C2,-5.21 (active)
11,FC(F)(F)c1nc(-c2ccccc2)ncc1-c1nnnn1-c1ccccc1,inactive
12,CCn1c(SCC(=O)Nc2ccc(Br)cc2)nc2sc3c(c2c1=O)CCN(C)C3,inactive
13,CCCCCOC(=O)c1ccc(N2C(=O)C3C4C=CC(C4)C3C2=O)cc1 (stereo unspecified),inactive
14,COc1ccccc1NS(=O)(=O)N(C)C,inactive
15,COc1ccc(CNC(=O)c2cc3c(=O)n4ccccc4nc3n(CC3CCCO3)c2=N)cc1 (stereo unspecified),-7.34 (active)
16,O=C(NC1C2CC3CC(C2)CC1C3)c1ccc(N2CCNCC2)c([N+](=O)[O-])c1 (stereo unspecified),-6.41 (active)
17,Cc1nc2ccc(C(=O)N3CCN(c4ccccc4)CC3)cc2s1,inactive
18,CC1CN(C(=O)c2cc(COc3c(F)cccc3F)on2)CCN1C (stereo unspecified),inactive
19,COc1cc(OC)cc(C(=O)NCCCn2ccnc2)c1,inactive
20,CCOCCCNCc1cc(Br)ccc1OCC,inactive
21,Cn1c(=O)n(C)c2cc(C(=O)Nc3ccc(Br)cc3)ccc21,inactive
22,Cc1ccc(SCC(=O)NNC(=O)c2ccc(S(C)(=O)=O)cc2)cc1,inactive
23,COc1ccc2c(C)cc3nnnn3c2c1,inactive

row,Structure (SMILES),B-score
1,COCCCNCCOCCOc1ccc(Cl)cc1Br,inactive
2,CC(C)c1ccc(OCC(O)CN2CCN(c3ccccn3)CC2)cc1 (stereo unspecified),inactive
3,CCOc1ccc(C2/C(=C(/O)c3ccc4c(c3)CC(C)O4)C(=O)C(=O)N2CCCn2ccnc2)cc1 (stereo unspecified),inactive
4,Cc1onc(C(=O)NN)c1C(=O)N1CCN(C(c2ccccc2)c2ccccc2)CC1,inactive
5,CCCN=C1NC(=O)C(CC(=O)NCCc2ccc(OC)c(OC)c2)S1 (stereo unspecified),inactive
6,CCc1ccc(NC(=O)CS(=O)CC(=O)N2CCN(c3ccccc3F)CC2)cc1 (stereo unspecified),inactive
7,CS(=O)(=O)N1CCN(c2ccc(C(=O)NC3C4CC5CC(C4)CC3C5)cc2[N+](=O)[O-])CC1 (stereo unspecified),inactive
8,O=C(CSc1nc2ccccc2[nH]1)N/N=C/C=C\c1ccccc1[N+](=O)[O-],inactive
9,Cc1nnc(SCC(=O)N2CCN(c3ccccc3)CC2)n1-c1ccccc1,inactive
10,COc1ccc(C(=O)C2CCCN(C(=O)c3cc(C)on3)C2)cc1F (stereo unspecified),inactive
11,Cc1ccc(C(=O)Oc2ccc(C(=S)N3CCOCC3)cc2)cc1,inactive
12,CC1CC(C)CN(C/C=C/c2ccccc2[N+](=O)[O-])C1 (stereo unspecified),-10.9 (active)
13,CC1(C)O[C@H]2CC(=O)OCC23[C@H]2CC[C@@]4(C)[C@H](c5ccoc5)OC(=O)[C@H]5O[C@]54[C@]2(C)C(=O)C[C@@H]13 (stereo partly specified),inactive
14,Cc1ccccc1Cn1c(=O)[nH]c2ccccc21,inactive
15,Cc1cccc(NC(=O)Nc2ccc3c(c2)OCO3)n1,inactive
16,NC(=O)c1cc2ccccc2o/c1=N/NC(=O)c1cccc(F)c1,inactive
17,c1ccc(-c2cnc(CN3CCN(c4ccccc4)CC3)o2)cc1,inactive
18,COc1cc(C2C(C(=O)c3cccs3)=C(O)C(=O)N2CCN2CCOCC2)ccc1OCCC(C)C (stereo unspecified),inactive
19,CCOc1cccc(/C(O)=C2/C(=O)C(=O)N(CCOC)C2c2ccncc2)c1 (stereo unspecified),inactive
20,CCOc1ccccc1NC(=S)N1CCN(c2cccc(C)c2C)CC1,inactive
21,N=c1n(CCc2ccccc2)c2ccccc2n1Cc1ccccc1F,-5.3 (active)
22,COc1cc2c(cc1OC)C(c1cccc([N+](=O)[O-])c1)=NCC2,inactive
23,Cc1cccc(NS(=O)(=O)c2ccc(-c3cnc(C4CC4)o3)cc2)c1,inactive

row,Structure (SMILES),B-score
1,Cc1ccc(NC(=S)Nc2ccc(F)cc2)cc1,inactive
2,COc1ccc(C(=O)C2CCCN(Cc3cccn3-c3ccccn3)C2)c(C)c1 (stereo unspecified),-12.5 (active)
3,Cc1nc(SCc2ccc(F)cc2)c([N+](=O)[O-])[nH]1,inactive
4,CC(Nc1nc(N2CCCC2)nc2ccccc12)c1ccccc1 (stereo unspecified),-6.87 (active)
5,COc1ccc(CCN2C(=O)CC(N3CCC(C(N)=O)CC3)C2=O)cc1OC (stereo unspecified),inactive
6,O=C(c1ccc(CS(=O)(=O)c2ccccc2)o1)N1CCN(c2ccccc2)CC1,inactive
7,CCN(CC)CCNc1ccc(Cl)cc1[N+](=O)[O-],inactive
8,Cc1ccc(NC(=O)[C@H](Cc2ccccc2)NC(=O)C2CCNCC2)cc1,inactive
9,CCCCn1c(=O)c(C(C)=O)c(O)c2ccccc21,inactive
10,Cc1ccc2nc(Nc3ccccc3)cc(C)c2c1,inactive
11,Cc1cccc(N2CCN(C(c3ccc(N(C)C)cc3)c3nnnn3C(C)(C)C)CC2)c1C (stereo unspecified),inactive
12,CCOc1ccc(C2c3[nH]c4ccccc4c3CCN2Cc2cccn2-c2ncccn2)cc1 (stereo unspecified),inactive
13,O=[N+]([O-])c1ccccc1Nc1ccc(O)cc1,-5.49 (active)
14,Cc1cccn2c(=O)c3cc(C#N)c(=NC(=O)c4cccnc4)n(CC4CCCO4)c3nc12 (stereo unspecified),inactive
15,COc1ccc(CNC(=O)CN2CCC(n3nnc4cc(F)ccc43)CC2)cc1,inactive
16,CC(C)CCOc1ccc(C(=O)C[N+]2(C)CCOCC2)cc1,inactive
17,CCc1ccc(-c2cc(C(=O)NN3CCN(C)CC3)c3ccccc3n2)cc1,-5.25 (active)
18,COc1ccc(C2C(C(C)=O)=C(O)C(=O)N2Cc2cccnc2)cc1 (stereo unspecified),inactive
19,Cc1ccccc1CS(=O)(=O)CC1(O)CCN(C(=O)c2cccc(C(F)(F)F)c2)CC1,inactive
20,Cc1c(CCO)sc[n+]1CC(=O)OC12CC3CC(CC(C3)C1)C2,inactive
21,CCS(=O)(=O)N1CCC(C(=O)N2CCN(c3ccccc3)CC2)CC1,inactive
22,O=C(NNS(=O)(=O)c1ccc(Cl)cc1)C1CCN(Cc2ccccc2)CC1,-7.9 (active)
23,CN1CCN(c2ccc([N+](=O)[O-])c(Sc3nc4ccccc4[nH]3)c2)CC1,-5.53 (active)

row,Structure (SMILES),B-score
1,CC1CCN(c2ccc([N+](=O)[O-])c(SCCO)c2)CC1,inactive
2,O=C(NNS(=O)(=O)c1ccccc1)c1cnn(-c2ccc(Cl)cc2)c1C(F)(F)F,inactive
3,CC(=O)c1cc(C#N)c(SCC(=O)Nc2nccs2)nc1C,inactive
4,CCCC(C)C(=O)NCc1ccncc1 (stereo unspecified),inactive
5,COc1ccc(Cc2nnc(SCC(=O)N(c3ccccc3)C(C)C)n(N)c2=O)cc1,inactive
6,CCN(C(=O)Cc1c(C(=O)O)n(CC)c2ccccc12)c1ccccc1C,inactive
7,CCOC(=O)N1CCC(NC(=O)CN2C(=O)COc3ccc(C(C)(C)C)cc32)CC1,-7.85 (active)
8,CC(C)c1ccc(OCC(O)Cn2cnc3ccccc32)cc1 (stereo unspecified),-9.55 (active)
9,Cc1cc(=O)[nH]c(SCc2ccc(Cl)cc2)n1,inactive
10,CCOC(=O)/C=C/CN(C(=O)OC(C)(C)C)S(=O)(=O)N1CC=CC1,inactive
11,CCCCN(C)CCCNC(=O)c1cc(-c2cccs2)nc2ccccc12,-6.6 (active)
12,O=S(=O)(c1ccc(F)cc1)N1CCN=C1SCc1cccc(F)c1,inactive
13,Fc1c(F)c(C(F)(F)F)c(F)c(F)c1N1CCN(c2ccc3nnc(C(F)(F)F)n3n2)CC1,inactive
14,Nc1nc(-c2ccccc2)cc(-c2ccccc2)n1,inactive
15,Cn1c(=NC(=O)c2cnccn2)sc2ccccc21,-6.66 (active)
16,Cc1cccc(N2CCN(C(C)C(=O)N3CCc4ccccc43)CC2)c1C (stereo unspecified),inactive
17,CC(C)CNC(=S)Nc1ccc(F)cc1,inactive
18,COCCCN1C(=O)C(=O)/C(=C(/O)c2ccc(S(=O)(=O)N3CCOCC3)cc2)C1c1ccc(F)cc1 (stereo unspecified),inactive
19,O=C(C1CCN(S(=O)(=O)Cc2ccccc2)CC1)N1CCCc2ccccc21,-5.01 (active)
